Measurements reported in ChEMBL document CHEMBL2218924, “A broad activity screen in support of a chemogenomic map for kinase signalling research and drug discovery” (Biochem J, 2013).

Biological target: T1, Muscle, skeletal receptor tyrosine-protein kinase (Homo sapiens) (UniProt O15146)
T1 sequence (whole entry): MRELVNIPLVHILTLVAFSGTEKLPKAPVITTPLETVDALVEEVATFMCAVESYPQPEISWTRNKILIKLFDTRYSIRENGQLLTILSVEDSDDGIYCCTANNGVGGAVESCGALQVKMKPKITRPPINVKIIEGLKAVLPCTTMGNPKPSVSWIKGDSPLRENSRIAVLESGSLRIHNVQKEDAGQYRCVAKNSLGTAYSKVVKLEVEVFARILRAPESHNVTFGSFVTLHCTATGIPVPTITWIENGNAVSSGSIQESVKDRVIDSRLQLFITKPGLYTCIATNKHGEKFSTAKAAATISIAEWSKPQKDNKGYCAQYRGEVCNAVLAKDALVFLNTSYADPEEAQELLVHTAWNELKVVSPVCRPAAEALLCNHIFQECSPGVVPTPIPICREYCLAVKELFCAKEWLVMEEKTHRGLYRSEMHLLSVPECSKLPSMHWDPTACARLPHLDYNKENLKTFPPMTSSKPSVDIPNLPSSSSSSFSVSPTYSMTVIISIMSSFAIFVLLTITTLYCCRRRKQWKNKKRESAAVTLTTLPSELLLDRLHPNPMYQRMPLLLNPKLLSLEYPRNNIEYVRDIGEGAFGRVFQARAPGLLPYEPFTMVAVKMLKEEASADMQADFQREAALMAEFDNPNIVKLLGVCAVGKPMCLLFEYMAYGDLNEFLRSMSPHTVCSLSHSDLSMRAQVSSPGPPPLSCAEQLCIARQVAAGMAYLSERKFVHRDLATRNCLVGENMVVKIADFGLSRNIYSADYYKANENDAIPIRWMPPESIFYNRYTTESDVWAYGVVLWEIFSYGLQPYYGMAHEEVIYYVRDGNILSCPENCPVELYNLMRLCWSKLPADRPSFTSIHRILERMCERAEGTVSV
Details: at 1 µM

Going from `CO[C@H]1C[C@@H]2CC[C@@H](C)[C@@](O)(O2)C(=O)C(=O)N2CCCC[C@H]2C(=O)O[C@H]([C@H](C)C[C@@H]2CC[C@@H](O)[C@H](OC)C2)CC(=O)[C@H](C)/C=C(\C)[C@@H](O)[C@@H](OC)C(=O)[C@H](C)C[C@H](C)/C=C/C=C/C=C/1C` to `COc1ccc(C(=O)Nc2sc3c(c2C(N)=O)CCCC3)cc1OC`, the residual activity rises from 87% to 92%.

Going from `Nc1nc(Nc2ccc(S(N)(=O)=O)cc2)nn1C(=S)Nc1c(F)cccc1F` to `Oc1ccc(Nc2nc(-c3ccc(Cl)cc3)cs2)cc1`, the residual activity rises from 0% to 112%.

Compared with `O=C1NC(=O)/C(=C\c2ccc3nccnc3c2)S1`, `O=C1NC(=O)/C(=C/c2ccc3c(c2)OC(F)(F)O3)S1` is higher in residual activity: 90% for the first, 110% for the second.

First: COc1ccc(CNc2nc(N(CCO)CCO)nc3c2ncn3C(C)C)cc1
Second: CC(C)n1cnc2/c(=N/c3cccc(Cl)c3)nc(NCCO)[nH]c21
The residual activity of the first is higher: 86% for the first, 75% for the second.

First: O=C(Nc1cccc(Nc2cc(Nc3cccc(C(F)(F)F)c3)ncn2)c1)C1CC1
Second: O=C(Nc1cccc(Nc2nccc(Nc3cccc(C(F)(F)F)c3)n2)c1)C1CC1
The residual activity of the first is higher: 96% for the first, 88% for the second.

Compared with `COc1ccc(OC)c2c(=S)c3ccccc3[nH]c12`, `COc1cccc(-c2cc(=O)c3ccccc3o2)c1N` is higher in residual activity: 89% for the first, 104% for the second.

Going from `O=C1Nc2cc(Br)ccc2/C1=C1/Nc2ccccc2/C1=N\O` to `CC(=O)O/N=C1\C(=C2\C(=O)Nc3cc(Br)ccc32)Nc2ccccc21`, the residual activity falls from 80% to 73%.

Compared with `Nc1cccc(-c2cc3c(Oc4cccc(O)c4)ncnc3[nH]2)c1`, `CCC(=O)Nc1ccc2ncnc(Nc3cccc(Br)c3)c2c1` is higher in residual activity: 73% for the first, 96% for the second.

Compared with `Oc1n[nH]c2nnc(-c3c(-c4ccccc4)nn4ccccc34)cc12`, `Cc1nc(-c2ccccc2)c(-c2ccncc2)o1` is higher in residual activity: 87% for the first, 113% for the second.

Compared with `Cc1nc2cc3nc(-c4cccs4)cnc3cc2n1C`, `Cn1cnc2cc3c(Nc4cccc(Br)c4)ncnc3cc21` is higher in residual activity: 102% for the first, 104% for the second.

Compared with `O=Nc1c(-c2c(O)[nH]c3ccccc23)[nH]c2ccccc12`, `O=C1c2ccccc2-[n+]2ccc3c([nH]c4ccccc43)c21` is higher in residual activity: 58% for the first, 85% for the second.

Going from `CNc1cc2c(Nc3cccc(Br)c3)ncnc2cn1` to `CCOc1cc2ncnc(Nc3cccc(Br)c3)c2cc1OCC`, the residual activity falls from 105% to 95%.

Compared with `O=c1cc(-c2cccc3c2Sc2ccccc2S3)oc(N2CCOCC2)c1`, `O=c1c2ccccc2[nH]c(=S)n1CCN1CCC(=C(c2ccc(F)cc2)c2ccc(F)cc2)CC1` is higher in residual activity: 106% for the first, 116% for the second.

Compared with `C[C@@H](N)[C@H]1CC[C@H](C(=O)Nc2ccncc2)CC1`, `Ic1cccc(CSc2nnc(-c3ccncc3)o2)c1` is lower in residual activity: 103% for the first, 74% for the second.

Compared with `Oc1c2ccccc2c2c3c(cccc13)N=N2`, `O=C1NC(=O)c2c1c1c3ccccc3[nH]c1c1[nH]c3cc(Br)ccc3c21` is higher in residual activity: 60% for the first, 104% for the second.

Compared with `COc1cc2ncnc(Nc3ccc(O)c(Br)c3)c2cc1OC`, `CC#CC(=O)Nc1cc2c(Nc3ccc(F)c(Cl)c3)ncnc2cn1` is higher in residual activity: 77% for the first, 100% for the second.

Compared with `N#C/C(=C(\N)Sc1ccc(N)cc1)c1ccccc1C(F)(F)F`, `NC(=O)c1ccc2[nH]c(-c3ccc(Oc4ccc(Cl)cc4)cc3)nc2c1` is lower in residual activity: 86% for the first, 84% for the second.

Work on `Cc1ccc(NC2=CC(=O)c3sc(C)nc3C2=O)cc1` yielded a residual activity of 90%.

Biological target: T1, Muscle, skeletal receptor tyrosine-protein kinase (Homo sapiens)
Details: at 10 µM

Going from `CO[C@H]1C[C@@H]2CC[C@@H](C)[C@@](O)(O2)C(=O)C(=O)N2CCCC[C@H]2C(=O)O[C@H]([C@H](C)C[C@@H]2CC[C@@H](O)[C@H](OC)C2)CC(=O)[C@H](C)/C=C(\C)[C@@H](O)[C@@H](OC)C(=O)[C@H](C)C[C@H](C)/C=C/C=C/C=C/1C` to `COc1ccc(C(=O)Nc2sc3c(c2C(N)=O)CCCC3)cc1OC`, the residual activity falls from 86% to 84%.

Compared with `Nc1nc(Nc2ccc(S(N)(=O)=O)cc2)nn1C(=S)Nc1c(F)cccc1F`, `Oc1ccc(Nc2nc(-c3ccc(Cl)cc3)cs2)cc1` is higher in residual activity: 0% for the first, 91% for the second.

Compared with `O=C1NC(=O)/C(=C\c2ccc3nccnc3c2)S1`, `O=C1NC(=O)/C(=C/c2ccc3c(c2)OC(F)(F)O3)S1` is higher in residual activity: 75% for the first, 89% for the second.

Compared with `COc1ccc(CNc2nc(N(CCO)CCO)nc3c2ncn3C(C)C)cc1`, `CC(C)n1cnc2/c(=N/c3cccc(Cl)c3)nc(NCCO)[nH]c21` is lower in residual activity: 73% for the first, 35% for the second.

Compared with `O=C(Nc1cccc(Nc2cc(Nc3cccc(C(F)(F)F)c3)ncn2)c1)C1CC1`, `O=C(Nc1cccc(Nc2nccc(Nc3cccc(C(F)(F)F)c3)n2)c1)C1CC1` is lower in residual activity: 48% for the first, 3% for the second.

First: COc1ccc(OC)c2c(=S)c3ccccc3[nH]c12
Second: COc1cccc(-c2cc(=O)c3ccccc3o2)c1N
The residual activity of the first is lower: 85% for the first, 97% for the second.

First: O=C1Nc2cc(Br)ccc2/C1=C1/Nc2ccccc2/C1=N\O
Second: CC(=O)O/N=C1\C(=C2\C(=O)Nc3cc(Br)ccc32)Nc2ccccc21
The residual activity of the first is higher: 84% for the first, 51% for the second.

First: Nc1cccc(-c2cc3c(Oc4cccc(O)c4)ncnc3[nH]2)c1
Second: CCC(=O)Nc1ccc2ncnc(Nc3cccc(Br)c3)c2c1
The residual activity of the first is lower: 17% for the first, 84% for the second.

Compared with `Oc1n[nH]c2nnc(-c3c(-c4ccccc4)nn4ccccc34)cc12`, `Cc1nc(-c2ccccc2)c(-c2ccncc2)o1` is higher in residual activity: 84% for the first, 94% for the second.

Compared with `Cc1nc2cc3nc(-c4cccs4)cnc3cc2n1C`, `Cn1cnc2cc3c(Nc4cccc(Br)c4)ncnc3cc21` is higher in residual activity: 55% for the first, 85% for the second.

Going from `O=Nc1c(-c2c(O)[nH]c3ccccc23)[nH]c2ccccc12` to `O=C1c2ccccc2-[n+]2ccc3c([nH]c4ccccc43)c21`, the residual activity rises from 5% to 88%.

Compared with `CNc1cc2c(Nc3cccc(Br)c3)ncnc2cn1`, `CCOc1cc2ncnc(Nc3cccc(Br)c3)c2cc1OCC` is lower in residual activity: 93% for the first, 70% for the second.

Going from `O=c1cc(-c2cccc3c2Sc2ccccc2S3)oc(N2CCOCC2)c1` to `O=c1c2ccccc2[nH]c(=S)n1CCN1CCC(=C(c2ccc(F)cc2)c2ccc(F)cc2)CC1`, the residual activity falls from 96% to 91%.

Compared with `C[C@@H](N)[C@H]1CC[C@H](C(=O)Nc2ccncc2)CC1`, `Ic1cccc(CSc2nnc(-c3ccncc3)o2)c1` is lower in residual activity: 101% for the first, 59% for the second.

Going from `Oc1c2ccccc2c2c3c(cccc13)N=N2` to `O=C1NC(=O)c2c1c1c3ccccc3[nH]c1c1[nH]c3cc(Br)ccc3c21`, the residual activity rises from 24% to 90%.

Going from `COc1cc2ncnc(Nc3ccc(O)c(Br)c3)c2cc1OC` to `CC#CC(=O)Nc1cc2c(Nc3ccc(F)c(Cl)c3)ncnc2cn1`, the residual activity rises from 63% to 84%.

Compared with `N#C/C(=C(\N)Sc1ccc(N)cc1)c1ccccc1C(F)(F)F`, `NC(=O)c1ccc2[nH]c(-c3ccc(Oc4ccc(Cl)cc4)cc3)nc2c1` is lower in residual activity: 84% for the first, 63% for the second.

For `Cc1ccc(NC2=CC(=O)c3sc(C)nc3C2=O)cc1`, the residual activity was 85%.
